Screening results from PubChem.
In the library only some 3.4% were active in any assay of this set; here they are far more common.
GoLoco inh red – blocks human Gai1 binding to RGS12 GoLoco peptide, red readout | P63096 | Gai1:RGS12 GoLoco peptide FP, rhodamine, 10 min | Potency, µM (series often up to 61.6 µM), hits mostly inhibitors | hit rate 0.44% among 230,000; active means well fitted inhibition curve with a large enough effect, not every such curve was filed as active; inactive means no such curve, though single readings can be large or run the other way; further: nearly all actives have a fitted effect of over 30% in size
Target sequence (P63096 whole entry, looked up): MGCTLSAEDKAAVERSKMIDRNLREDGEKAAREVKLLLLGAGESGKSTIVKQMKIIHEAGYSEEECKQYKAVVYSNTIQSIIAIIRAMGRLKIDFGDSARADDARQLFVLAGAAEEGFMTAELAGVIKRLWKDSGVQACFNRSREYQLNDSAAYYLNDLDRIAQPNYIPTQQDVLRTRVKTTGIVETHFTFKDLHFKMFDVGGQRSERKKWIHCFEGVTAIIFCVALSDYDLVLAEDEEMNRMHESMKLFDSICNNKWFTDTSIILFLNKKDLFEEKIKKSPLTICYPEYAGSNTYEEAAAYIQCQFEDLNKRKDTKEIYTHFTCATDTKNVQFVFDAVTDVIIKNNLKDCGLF
Tau ThT inhib – blocks human tau fibril formation measured by thioflavin T | P10636 | recombinant tau K18 P301L, heparin-induced fibrillization, ThT fluorescence | Potency, µM (series often up to 57.4 µM), actives largely listed as inhibitors | hit rate 2.1% among 270,000; further: nearly all actives have a fitted effect of over 55% in size
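Heparin-induced (20 uM) aggregation of recombinant human K18 P301L tau, 15 uM unlabeled with 0.24 uM labeled, pH 7 acetate buffer, 6 hr at 37 C with compound. Fibrils quantified by 30 uM ThT fluorescence after 1 hr ambient incubation.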
Tau fluor cs – counter-screen for tau fibril formation inhibitors. Potency, µM (highest dose often 57.7 µM). hit rate 0.93% among 280,000. tau K18 P301L Alexa594 fluorescence, heparin fibrillization; further: nearly all actives have a fitted effect of over 55% in size
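Human tau K18 P301L (15 uM unlabeled, 0.24 uM Alexa 594-labeled) in 100 mM sodium acetate pH 7 with 20 uM heparin, 6 hr at 37 C. ThT 30 uM added, 1 hr ambient; Alexa 594 FP and total fluorescence read at 555/632 nm.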
KDM4E inh – JMJD2E (human) inhibition | B2RXH2 | JMJD2E catalytic domain, FDH-coupled NADH fluorescence (FDH is formaldehyde dehydrogenase) | Potency, µM (top dose mostly 57.1 µM), hits mostly inhibitors | hit rate 1.6% among 230,000 | AID 2147; active means well fitted inhibition curve with a large enough effect, not every such curve was filed as active; inconclusive means small, poorly fitted or top-dose-only effect, or another doubt; inactive means no such curve, though single readings can be large or run the other way; further: nearly all actives have a fitted effect of over 50% in size
Target sequence (B2RXH2 1-337 limits assumed): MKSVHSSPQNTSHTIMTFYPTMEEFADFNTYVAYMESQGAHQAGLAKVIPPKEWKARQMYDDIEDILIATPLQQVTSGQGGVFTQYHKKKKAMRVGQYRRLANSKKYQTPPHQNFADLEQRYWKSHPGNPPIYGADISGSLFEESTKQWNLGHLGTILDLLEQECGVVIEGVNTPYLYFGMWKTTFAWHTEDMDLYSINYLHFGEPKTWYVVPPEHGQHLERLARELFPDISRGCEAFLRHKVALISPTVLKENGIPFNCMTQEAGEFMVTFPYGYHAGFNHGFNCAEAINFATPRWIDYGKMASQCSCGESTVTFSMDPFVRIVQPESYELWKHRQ
Tau fibril FP – inhibitors of human tau fibril formation; AID 1468; hit rate 0.39% among 280,000; Potency, µM (series often up to 57.7 µM), actives largely listed as inhibitors; K18 P301L tau heparin fibrillization, Alexa594 FP, 6 h; P10636; further: nearly all actives have a fitted effect of over 55% in size
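Human tau K18 […] P301L fragment, 15 uM unlabeled plus 0.24 uM Alexa 594-labeled tau (final), with compound and 20 uM heparin in 100 mM sodium acetate pH 7; 6 hr at 37 C, then Alexa 594 FP read.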
Large screens that a line does not name were inactive; ! = not active in a repeat; [ ] = dose if it differs, or a comment. Unless noted, the call rests on the fitted dose curve; in most records, active means well fitted curve in the direction sought with a large enough effect; inconclusive means small, poorly fitted or top-dose-only effect, or another doubt; inactive means no such curve, though single readings can be large; an effect the other way counts as inactive or inconclusive.

Cc1nn(C)c2c1c(-c1ccccc1)cc(=O)n2Cc1ccc(F)cc1	Tau ThT inhib inconclusive (no result: GoLoco inh red, KDM4E inh)
O=C(Cc1cccc2ccccc12)NN1C(=O)CSC1=S	Tau ThT inhib inconclusive
COc1cc(Cl)c(NC(=O)CN2C(=O)c3cccnc3Sc3ccccc32)c(OC)c1	none (no result: GoLoco inh red, KDM4E inh)
Clc1cccc(CSc2nnc(C3CCNCC3)o2)c1	none (no result: GoLoco inh red, KDM4E inh)
CSc1nc(/C=C2\C=Nc3ccccc32)c(O)n1C	Tau ThT inhib 11µM, Tau fluor cs inconclusive
COCCCNC(=O)C1CCN(C(=O)c2ccc(-n3ccc4ccccc43)s2)CC1	none (no result: GoLoco inh red, KDM4E inh)
COc1ccc(S(=O)(=O)NCCc2sc3nc(-c4ccc(C)cc4)nn3c2C)cc1C	none (no result: GoLoco inh red, KDM4E inh)
CC1(OC(=O)c2cccs2)C(=O)C=C2C=C(c3ccc(C#N)cc3)OC=C2C1=O (stereo not drawn)	Tau ThT inhib 28µM, Tau fibril FP inconclusive
O=C(Oc1ccccc1F)c1nc(SCc2ccc(F)cc2)ncc1Cl	Tau ThT inhib 20µM (no result: GoLoco inh red, KDM4E inh)
O=C1c2ccccc2C(=O)C1c1ccnc2ccccc12	Tau ThT inhib 1.8µM
COc1ccc(N2Nc3n[nH]c(N)c3N2)cc1	Tau ThT inhib 8.9µM, Tau fluor cs inconclusive, KDM4E inh inconclusive
CC1=NN(c2ccccc2)C(=O)C1N=Nc1ccc(C)cc1 (stereo not drawn)	none
CCOc1ccccc1NC1(c2ccccc2)C(=O)c2ccccc2C1=O	Tau fluor cs inconclusive (no result: GoLoco inh red, KDM4E inh)
NC(=[SH+])N=N/C=C1/C=CC=CN1.O=S(=O)(O)O.[Fe]	none (no result: Tau ThT inhib, Tau fluor cs, KDM4E inh, Tau fibril FP)
Cc1ccccc1NCC(=O)N/N=C/c1c[nH]c2ccccc12	Tau ThT inhib inconclusive, Tau fluor cs 16µM[quencher], Tau fibril FP inconclusive
Cc1cc(/C=C2\C(=O)NN(c3ccccc3)C2=O)c(C)n1-c1ccccc1O	Tau ThT inhib inconclusive, Tau fluor cs inconclusive
CN(C)/C=C/C(=O)/C=C/c1ccc(Cl)cc1Cl	Tau ThT inhib inconclusive
COc1ccccc1CNC(=O)CN1C(=O)COc2ccc(S(=O)(=O)N3CCC(C)CC3)cc21	none (no result: GoLoco inh red, KDM4E inh)
ClC(Cl)(c1nnnn1-c1ccccc1)c1nnnn1-c1ccccc1	Tau ThT inhib 11µM, Tau fibril FP 32µM
Cc1ccc(C)n1-c1ccc(C(=O)O)cc1	Tau ThT inhib inconclusive, KDM4E inh 14µM
O=C(N/N=C/c1c[nH]c2ccccc12)c1ccn[nH]1	Tau ThT inhib inconclusive
CN(C)/C=N/c1cc(=O)[nH]c(=O)n1CC1CC1	none
Cc1ccc2occ(CC(=O)Nc3ccc(S(=O)(=O)N4CCC(C)CC4)cc3)c2c1	Tau fluor cs inconclusive, Tau fibril FP 8.9µM (no result: GoLoco inh red, KDM4E inh)
Cc1ccc(S(=O)(=O)NN2C(=O)/C(=C/c3cccn3C)SC2=S)cc1	Tau ThT inhib 10µM
Oc1cc2c(c(Cl)c1O)CCNC[C@H]2c1ccccc1	Tau ThT inhib inconclusive, KDM4E inh 13µM
Cc1nnc(N2CCCC(C(=O)NCCc3ccc(Cl)cc3)C2)c2nn(-c3ccccc3)c(C)c12 (stereo not drawn)	none (no result: GoLoco inh red, KDM4E inh)
CCc1ccc(NC(=O)c2cccc(N3CCCS3(=O)=O)c2)cc1	none (no result: GoLoco inh red, KDM4E inh)
CC(=O)Nc1ccc(Nc2cc(C)nc3c(-c4ccccc4)c(C)nn23)cc1	Tau ThT inhib inconclusive, Tau fluor cs 14µM[quencher], KDM4E inh inconclusive
CCn1c(C)[n+](CCCS(=O)(=O)[O-])c2cc(Cl)c(Cl)cc21	GoLoco inh red 4µM
COc1ccc(NS(=O)(=O)c2ccc3oc(Nc4ccc5c(c4)OCCO5)nc3c2)cc1	Tau ThT inhib inconclusive, Tau fluor cs 13µM[quencher], KDM4E inh inconclusive, Tau fibril FP inconclusive
COc1ccc(/C=N/NC(=O)c2ccncc2)cc1[N+](=O)[O-]	none
CCN(CC)c1ccc(/C=N/NC(=O)c2ccco2)cc1	Tau ThT inhib inconclusive, Tau fluor cs inconclusive, KDM4E inh inconclusive
O=C(N/N=C/c1cc([N+](=O)[O-])ccc1O)c1ccncc1	Tau ThT inhib inconclusive, KDM4E inh 10µM
CCN(C(=O)Cn1cnc2onc(-c3ccc(F)cc3)c2c1=O)c1cc(C)ccc1C	Tau fibril FP inconclusive (no result: GoLoco inh red, KDM4E inh)
CC(=O)Oc1ccc(C(=O)Cc2ccc3ccccc3n2)c(O)c1C	Tau ThT inhib 1.4µM
COc1ccc(OC)c(NC(=O)c2cnn(-c3ccc(C)cc3)c2C2CCNCC2)c1	Tau ThT inhib inconclusive (no result: GoLoco inh red, KDM4E inh)
Cc1oc(C)c2c(=O)ccc3c(c12)OC(N)=C(C#N)C3c1ccccc1 (stereo not drawn)	Tau ThT inhib 25µM, Tau fluor cs inconclusive, KDM4E inh inconclusive, Tau fibril FP inconclusive
CNc1ccc(Br)cc(C(=O)/C=C/c2ccc(Cl)cc2Cl)c1=O	Tau ThT inhib 10µM, Tau fluor cs inconclusive, KDM4E inh inconclusive, Tau fibril FP inconclusive
Cn1c(=O)c(Cc2ccccc2)c(O)c2ccccc21	KDM4E inh inconclusive
CC(C)Cn1cc(NC(=O)NCc2ccccc2)c2ccccc2c1=O	none (no result: GoLoco inh red, KDM4E inh)
Cc1ccc(C)c2sc(NC(=O)c3ccc(N4CCCCC4)c([N+](=O)[O-])c3)nc12	Tau ThT inhib inconclusive
CCOc1ccc(/C=N/NC(=O)Cc2csc(Nc3cccc(C(F)(F)F)c3)n2)c(OCC)c1	Tau fluor cs inconclusive, Tau fibril FP inconclusive
Cn1c(N=NC(=O)c2ccccc2)c(O)c2ccccc21	Tau ThT inhib 13µM, Tau fluor cs inconclusive
Cc1ccc(S(=O)(=O)Nc2nc(C)c(NC(=O)Nc3ccc(Cl)cc3Cl)s2)cc1	Tau ThT inhib 22µM, Tau fluor cs 14µM[quencher]
CCOC(=O)c1c(/N=C/c2cccc([N+](=O)[O-])c2O)sc2c1CCC2	Tau ThT inhib 16µM
CCN(CC)c1ccc(/C=N/NC(=O)c2ccccn2)cc1	Tau ThT inhib 10µM
O=C1OC(c2cccs2)=N/C1=C\c1ccc(-c2cccc(Cl)c2)o1	Tau ThT inhib inconclusive
Nc1nn(-c2ccccc2)c(N)c1N=Nc1ccccc1F	Tau ThT inhib 4.5µM, Tau fluor cs inconclusive
CCCCc1nnc(NC(=O)C2CC(=O)N(c3ccc4c(c3)OCCO4)C2)s1 (stereo not drawn)	none
COc1ccc(/C=C2\SC(=N)N(c3nccs3)C2=O)cc1OC	Tau ThT inhib 10µM
CNc1nc(N/N=C/c2cc3c(cc2[N+](=O)[O-])OCO3)nc(Nc2ccccc2)n1	Tau ThT inhib 7.1µM
Cc1cc(N=Nc2ccc(Cl)cc2)cc(CN2CCCC2)c1O	Tau ThT inhib 28µM, Tau fluor cs inconclusive, Tau fibril FP inconclusive
Cc1cccc(NCC(=O)N/N=C\c2c[nH]c3ccccc23)c1	Tau ThT inhib inconclusive, Tau fluor cs inconclusive, Tau fibril FP inconclusive
COc1ccc(N2CCN(c3oc(/C=C/c4cc(OC)c(OC)c(OC)c4)nc3C#N)CC2)cc1	Tau fluor cs inconclusive, Tau fibril FP inconclusive (no result: GoLoco inh red, KDM4E inh)
